KB-V1 MDR tox: KB-V1 MDR subline cytotoxicity. Potency, µM (top dose mostly 46.1 µM), usual class: cytotoxic. KB-V1 MDR cells viability, CellTiter-Glo, 72 h. hit rate 3.4% among 400,000; note: % is set by controls: 0 for no effect and ±100 for the full control effect; nearly all actives have a fitted effect of over 60% in size
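qHTS viability screen in drug-selected KB-V1 MDR cells: 72 h compound treatment at 37 degrees C, ATP luminescence end point.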
SW480 rerep: DNA re-replication induction in SW480 cells | SW480 DNA re-replication, Hoechst DNA content imaging, 48 h | Potency, µM (top dose mostly 46.1 µM), for the others: at the highest dose re-replication activation, usual class: activators | hit rate 1.8% among 340,000; note: % of control where 0% means no effect; nearly all actives have a fitted effect of over 55% in size
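Treated cells incubate 48 hr (37 C, 5% CO2), are stained 40 min with Hoechst, and nuclear fluorescence is enumerated; a rise in nuclei with high DNA signal marks re-replication.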
ELG1 repair inh: ELG1-dependent DNA repair inhibition; HEK293T ELG1-luciferase reporter, luminescence, 16 h; DNA damage induced by 5-fluorouridine; Potency, µM (titrated, usually from 46.1 µM), inactives show at the highest dose activity change, negative = inhibition, actives largely listed as inhibitors; hit rate 2.3% among 330,000; note: % is set by controls: 0 for no effect and ±100 for the full control effect; nearly all actives have a fitted effect of over 55% in size
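Overnight (16 hr) co-exposure of 2,000 cells/well to 5-fluorouridine and compound at 37 °C preceded detection. Luciferase was quantified via ONE-Glo luminescence; loss of signal denotes inhibition.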
KB-3-1 cytotox: KB-3-1 parental cell cytotoxicity | Potency, µM (highest dose often 46.1 µM), usual class: cytotoxic | hit rate 1.4% among 400,000 | AID 1347075 | KB-3-1 viability, CellTiter-Glo ATP luminescence, 72 h; note: % is set by controls: 0 for no effect and ±100 for the full control effect; nearly all actives have a fitted effect of over 60% in size
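Screening of KB-3-1 cells (DMEM, 10% FBS, phenol-red free) ran from lowest to highest compound concentration; after 72 h at 37 °C viability was read luminescently and curves fitted.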
MCF10A rereplic: induces DNA re-replication in MCF 10a normal breast cells. MCF 10A DNA re-replication, Hoechst nuclear intensity, 48 h. AID 624296. hit rate 2.9% among 350,000. Potency, µM (titrated, usually from 46.1 µM), without a hit: at the highest dose activity, positive = re-replication, hits mostly activators; note: % of control where 0% means no effect; nearly all actives have a fitted effect of over 50% in size
* = called active by the depositor; i = inactive; ? = inconclusive; . = no result given; [ ] = remark or other dose. Shown are actives, neighbours in structure and some others; about 8.2% of the full set was active somewhere. Calls come from the whole dose curve; as a rule, active = well fitted curve in the direction sought with a large enough effect; inconclusive = small, poorly fitted or top-dose-only effect, or another doubt; inactive = no such curve, though single readings can be large; an effect the other way counts as inactive or inconclusive. Potency is the fitted concentration of half-maximal effect.

SMILES	KB-V1 MDR tox	SW480 rerep	ELG1 repair inh	KB-3-1 cytotox	MCF10A rereplic
CN1CCN(C2=C(Cl)C(=O)c3ccccc3C2=O)CC1	?	5.2µM*	.	?	4.1µM*
CCOC(=O)c1sc(NC(=O)C(C)C)c(C#N)c1C	i	0%	18%	i	11%
COC(=O)c1cc(CNC(=O)c2ccccc2OCc2c(C)noc2C)ccc1OC	i	10%	-5%	i	6%
CC(C)(C)CC(C)(C)c1ccc(O)c(CN2CCN(CCC#N)CC2)c1	?	?	-16%	i	18µM*
Cc1ccc(C(Nc2ccccn2)c2ccc3cccnc3c2O)cc1 (centres undefined)	i	.	.	?	.
Cc1cc(C)c(NC(=S)NC(NC(=O)c2ccccc2)C(Cl)(Cl)Cl)c(C)c1 (centres undefined)	?	?	?	?	12%
CCOc1cc(C(=O)NCc2ccccc2)ccc1OCC(=O)N1CCOCC1	i	-270%[1.84 µM]	21%	?	4%
O=C(c1ccccc1)c1ccc(OCC(O)CN2CCN(S(=O)(=O)N3CCCCC3)CC2)cc1 (centres undefined)	2.1µM*	9%	18µM*	23µM*	22%
CCOC(=O)C1=CCC(c2ccc(C#N)cc2)N(S(=O)(=O)c2ccc(C)cc2)C1 (centres undefined)	i	.	.	i	.
COc1ccc([C@H]2CC(=O)C=C(c3c(OC)cccc3OC)C2)cc1	?	18µM*	-3%	?	1.2µM*
CCn1c(SCC(=O)Nc2nnc(C)s2)nc2c(c1=O)SC(C)C2 (centres undefined)	i	0%	-1%	i	2%
CCCc1cc(=O)[nH]c(SCC(=O)c2cc(C)n(CC(F)(F)F)c2C)n1	16µM*	-5%	5%	i	21%
Cc1cc(C)c(S(=O)(=O)Nc2ccccc2-c2ccccc2)c(C)c1	18µM*	10%	-4%	?	?
CCOC(=O)C1=C(O)CSC1=Nc1ccc(C)cc1	i	0%	5%	i	-7%
COc1ccccc1CNC(=O)COC(=O)c1cc(=O)[nH]c2ccccc12	i	-26%	8%	i	5%
Cc1ccc(NC(=O)CN2C(=O)S/C(=C/c3ccc(-c4cc(C(=O)O)ccc4C)o3)C2=O)cc1C	i	?	-15%	i	5.8µM*
O=C1/C(=C\c2ccc3ccccc3c2)CCCc2ccccc21	7.3µM*	?	?	5.2µM*	5.8µM*
N=c1ccn(Cc2ccc(Cl)cc2)cc1	i	10%	5.2µM*	4.6µM*	6%
Cc1ccc(NC(=O)CN(C)C(=O)Cc2c[nH]c3ccccc23)cc1	18µM*	-7%	23%	i	11%
CC(C)(C)NC(=O)NC(=O)CN1CCN(c2ncc(C(F)(F)F)cc2Cl)CC1	?	21%	7.3µM*	?	?
CCCCCCCCOC(=O)C[N+](C)(C)C/C=C(/C)Cl	?	-2%	0%	i	7%
O=C(CCNC(=O)N1CC(=O)Nc2ccccc21)NCc1ccccc1	?	.	.	i	.
CCC(=O)NC(c1ccc(OC)cc1)c1c(O)ccc2ccccc12 (centres undefined)	?	?	8%	?	20%
CCOC(=O)c1c(-c2ccc(C)o2)csc1NC(=S)NC(=O)c1cccs1	i	-22%	16µM*	?	24%
O=C(NCc1cccnc1)c1ccc(COc2ccc3c(c2)CCC3)o1	18µM*	9%	?	i	?
CC(=O)Nc1ccc(S(=O)(=O)NCCc2ccc(S(N)(=O)=O)cc2)cc1	i	0%	?	i	10%
COc1ccc(-n2cc(-c3ccccc3)c3c(N4CC(C)OC(C)C4)ncnc32)cc1 (centres undefined)	?	15%	?	i	23µM*
COC(=O)c1ccc(C2c3[nH]c4ccccc4c3C[C@H]3C(=O)N(C)CC(=O)N23)cc1 (some centres undefined)	i	?	-11%	i	10%
